# From PubChem BioAssay AID720609 (Broad Institute, 2013)
# Entries with a potency or affinity are not part of this list. Activity calls are given as the source filed them.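 How the source made its calls: active means viability signal falls with a fitted half-maximal concentration at or below a set limit at all three treatment times; inconclusive means treatment times disagree, or a flat partial drop, or poor fit; inactive means inactive at every treatment time.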
# Assay: cytotoxicity in HeLa cervical cancer cells – cell-based, CellTiter-Glo ATP luminescence, 8-48 h, dry powder, mechanism study for HRAS target identification, late-stage follow-up (AID 720609)
row,SMILES,outcome
1,CCC(=O)N(c1ccc(OC)c(Cl)c1)C(C(=O)NCCc1ccccc1)c1cccs1 (configuration not stated),inactive
2,Cc1onc(C(=O)N2CCN(C(c3ccncc3)c3ccncc3)CC2)c1[N+](=O)[O-],inactive
